Experimental data as given in PubChem BioAssay AID1159580 (chemical genetic matrix, 2015).
Values joined by “and” are separate entries in the source; they are usually repeats but may differ in a detail not shown here. Equal values may be shown once. Hit rate of the full screen: of about 5,500 compounds, about 2,000 (36%) were called active. Inconclusive results (about 18%) are left out. Cut-off read from the data, not from the text of the source: active = normalized growth mostly below about 0.91 (no sharp cut-off); inconclusive = no clear call, values can overlap the other calls; inactive = mostly above about 0.92. This is one part of the list. Some compounds were tested as several samples or in several runs, with calls that do not always agree.

Test: chemical genetic growth profiling, strain panel (AID 1159580);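 note: tested at 20 µM; growth read once vehicle control cultures reached saturation at 30 °C; 1 = growth at the plate median or of vehicle wells; lower values mean less growth of the strain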
Conditions: S. cerevisiae deletion strains, growth OD

Measured: normalized growth

CN1CCN(CCCN2c3ccccc3Sc3ccc(C(F)(F)F)cc32)CC1
active: locus YAL013W, strain DEP1, stronger effect = lower value 0.065 and 0.82 | locus YAL021C, strain ccr4, stronger effect = lower value 0.0696 | locus YAL026C, strain drs2, stronger effect = lower value 0.0611 | locus YAL030W, strain snc1, stronger effect = lower value 0.0651 | locus YBL061C, strain skt5, stronger effect = lower value 0.0653 | locus YBR009C, strain hhf1, stronger effect = lower value 0.0647 | locus YBR021W, strain FUR4, stronger effect = lower value 0.102 | locus YBR023C, strain chs3, stronger effect = lower value 0.0673 | locus YBR171W, strain sec66, stronger effect = lower value 0.0984 | locus YBR229C, strain ROT2, stronger effect = lower value 0.0712 | locus YBR231C, strain swc5, stronger effect = lower value 0.0679 | locus YBR279W, strain paf1, stronger effect = lower value 0.0731 | locus YCL011C, strain gbp2, stronger effect = lower value 0.0652 | locus YCL016C, strain dcc1, stronger effect = lower value 0.0786 | locus YCL029C, strain bik1, stronger effect = lower value 0.0752 | locus YCL061C, strain MRC1, stronger effect = lower value 0.0741 | locus YCL069W, strain vba3, stronger effect = lower value 0.0697 | locus YCR088W, strain abp1, stronger effect = lower value 0.0705 | locus YDL005C, strain med2, stronger effect = lower value 0.412 | locus YDL035C, strain GPR1, stronger effect = lower value 0.061 | locus YDL040C, strain nat1, stronger effect = lower value 0.0906 | locus YDL074C, strain BRE1, stronger effect = lower value 0.0975 | locus YDL101C, strain DUN1, stronger effect = lower value 0.0711 | locus YDL134C, strain PPH21, stronger effect = lower value 0.0567 | locus YDL192W, strain arf1, stronger effect = lower value 0.0649 | locus YDR001C, strain nth1, stronger effect = lower value 0.0725 | locus YDR069C, strain doa4, stronger effect = lower value 0.0695 | locus YDR101C, strain arx1, stronger effect = lower value 0.0878 | locus YDR137W, strain rgp1, stronger effect = lower value 0.261 | locus YDR150W, strain NUM1, stronger effect = lower value 0.0679 | locus YDR159W, strain sac3, stronger effect = lower value 0.0958 | locus YDR162C, strain NBP2, stronger effect = lower value 0.0537 | locus YDR195W, strain ref2 0.141 | locus YDR297W, strain sur2, stronger effect = lower value 0.0695 | locus YDR318W, strain mcm21, stronger effect = lower value 0.0756 | locus YDR334W, strain swr1, stronger effect = lower value 0.0668 | locus YDR335W, strain msn5, stronger effect = lower value 0.0678 | locus YDR363W, strain ESC2, stronger effect = lower value 0.87 | locus YDR388W, stronger effect = lower value 0.0596 | locus YDR392W, strain spt3, stronger effect = lower value 0.0857 | locus YDR502C, strain sam2, stronger effect = lower value 0.0724 | locus YEL003W, strain gim4, stronger effect = lower value 0.0619 | locus YEL037C, strain rad23, stronger effect = lower value 0.0674 | locus YEL061C, strain CIN8 (second series), stronger effect = lower value 0.0766 | locus YEL061C, strain CIN8, stronger effect = lower value 0.0589 | locus YER015W, strain faa2, stronger effect = lower value 0.0802 | locus YER016W, strain bim1, stronger effect = lower value 0.0723 | locus YER110C, stronger effect = lower value 0.293 | locus YER111C, strain swi4, stronger effect = lower value 0.36 | locus YER155C, strain BEM2, stronger effect = lower value 0.12 | locus YER167W, strain BCK2, stronger effect = lower value 0.0606 | locus YFR010W, strain ubp6, stronger effect = lower value 0.0817 | locus YGL086W, strain mad1, stronger effect = lower value 0.0657 | locus YGL167C, strain pmr1, stronger effect = lower value 0.0948 | locus YGL173C, strain kem1, stronger effect = lower value 0.216 | locus YGL227W, strain vid30, stronger effect = lower value 0.0831 | locus YGL240W, strain doc1, stronger effect = lower value 0.554 | locus YGL248W, strain PDE1, stronger effect = lower value 0.0581 | locus YGL253W, strain hxk2, stronger effect = lower value 0.0605 | locus YGR135W, strain pre9, stronger effect = lower value 0.0937 | locus YGR229C, strain SMI1, stronger effect = lower value 0.0673 and 0.0769 | locus YGR252W, strain gcn5, stronger effect = lower value 0.138 | locus YHR013C, strain ard1, stronger effect = lower value 0.169 | locus YHR027C, strain rpn1, stronger effect = lower value 0.0682 | locus YHR079C, strain IRE1 (second series), stronger effect = lower value 0.0763 | locus YHR094C, strain hxt1, stronger effect = lower value 0.0748 | locus YHR129C, strain ARP1, stronger effect = lower value 0.0646 | locus YHR142W, strain chs7, stronger effect = lower value 0.0848 | locus YHR200W, strain rpn10, stronger effect = lower value 0.0811 | locus YIL066C, strain RNR3, stronger effect = lower value 0.0614 | locus YIL073C, strain SPO22, stronger effect = lower value 0.113 | locus YIR030C, strain dcg1, stronger effect = lower value 0.0766 | locus YJL092W, strain hpr5, stronger effect = lower value 0.0707 | locus YJL095W, strain BCK1 (second series), stronger effect = lower value 0.0585 | locus YJL115W, strain asf1, stronger effect = lower value 0.0851 | locus YJL129C, strain trk1, stronger effect = lower value 0.0827 | locus YJL134W, strain LCB3, stronger effect = lower value 0.108 | locus YJL154C, strain vps35, stronger effect = lower value 0.0623 | locus YJL164C, strain tpk1, stronger effect = lower value 0.0715 | locus YJL166W, strain qcr8, stronger effect = lower value 0.0701 | locus YJL168C, strain set2, stronger effect = lower value 0.0656 | locus YJL187C, strain SWE1 (second series), stronger effect = lower value 0.0593 | locus YJL187C, strain SWE1, stronger effect = lower value 0.0715 | locus YJR043C, strain POL32, stronger effect = lower value 0.0718
0.0646 (active) and 0.977 (inactive): locus YJL095W, strain BCK1, stronger effect = lower value
inactive: locus YAL040C, strain CLN3, stronger effect = lower value 0.989 | locus YCL061C, strain MRC1 (second series), stronger effect = lower value 0.969 | locus YDL185W, strain tfp1, stronger effect = lower value 0.936 | locus YER002W, strain NOP16, stronger effect = lower value 1.07 | locus YER155C, strain BEM2 (second series), stronger effect = lower value 1.01 | locus YGL078C, strain dbp3, stronger effect = lower value 0.978 | locus YHR079C, strain IRE1, stronger effect = lower value 0.961 | locus YIL125W, strain kgd1, stronger effect = lower value 0.982 | locus YJR066W, strain TOR1, stronger effect = lower value 0.915
0.0545 (active) and 0.948 (inactive): locus YHR030C, strain SLT2, stronger effect = lower value
0.0702 (active) and 0.956 (inactive): locus YGR078C, strain PAC10, stronger effect = lower value
